# Results as given in PubChem BioAssay (EPA / NIEHS).
# Where “and” joins values, the source holds several entries; their conditions need not be identical. Identical values can stand only once. Results filed as inconclusive are left out. A structure can be active in one record and inactive in another. Calls of active or inactive are those of the source. Rule for the calls: active = hit-call score of the fitted dose curve at least 0.9, where 1 is the maximum; inconclusive = response in the unintended direction; inactive = score below 0.9.
# Tests used:
# [1] = Tanguay_ZF_120hpf_ActivityScore_legacy: (Legacy) Oregon State University Tanguay Lab 120 Hour Post-fertilization zebrafish Assay Score for Activity (AID 2283742);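 for AC50: dechorionated Tropical 5D wild-type zebrafish embryos held singly per well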
# In short: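 Binary scoring of mortality and morphology by brightfield at 24 and 120 hpf, summarised into one activity score from 18 components relative to DMSO. Wild-type Tropical 5D zebrafish, chorion removed at 4 hpf, static exposure 6–120 hpf, 28 °C.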
# [2] = biological target: Luciferin 4-monooxygenase (Photinus pyralis) (UniProt P08659); assay: CCTE_Simmons_QuantiLum_inhib_2: CCTE's Firefly Luciferase Inhibition Assay, Simmons Lab (AID 2283767);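 for AC50: potency for inhibitors that lower luciferase luminescence relative to DMSO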
# In short: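 Cell-free QuantiLum luciferase, 5 ng/well; compounds 5 nM–87.5 uM final, 8 conc, 0.5% DMSO; 30 min, 37C, dark. Detection reagent (150 uM D-luciferin, 147 uM dATP, CoA, DTT, pH 7.8 final) injected per well, kinetic luminescence. Triplicate biological replicates.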
# [3] = ArunA_CellTiter_hNC: Viability Assessment in the ArunA Biomedical's Oris Neural Crest (hNC) Cell Migration Assay (AID 2283752)
# In short: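 hNC cells (H9 ESC-derived), 60,000/well, Matrigel, LIF + bFGF medium; 16 h 37C attachment; 72 h compound in test medium; CellTiter Aqueous One read-out; loss-of-signal vs DMSO baseline.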
# [4] = ArunA_CellTiter_hNP: Viability Assessment in the ArunA Biomedical's Oris Neural Crest (hNC) Cell Migration Assay (AID 2283753)
# In short: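 Viability read with CellTiter 96 Aqueous One after 72 h chemical exposure of human hNP1 neuroprogenitors, which were plated on Matrigel in LIF/bFGF medium 16 h beforehand. Endpoint fitted in positive direction relative to DMSO.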
# [5] = ArunA_Migration_hNP: ArunA Biomedical's Oris Neuroprogenitor (hNP) Cell Migration Assay (AID 2283754)
# In short: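 Readout is calcein-AM fluorescence (ex494/em517) of cells migrating into the detection zone, relative to DMSO. hNP1 cells (H9-derived) grown on Matrigel behind stoppers 16 h, then stoppers pulled and chemical applied 72 h; cytochalasin D as control.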
# [6] = ArunA_NOG_NucleusCount: ArunA Biomedical's Neurite Outgrowth (NOG) Assay for Nucleus Count (AID 2283756)
# In short: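 Viable neuron count, from Hoechst nuclei passing size and intensity gates, imaged at 20x on differentiated H9-derived human neurons. Exposure lasted 48 h from seeding; activity was scored relative to DMSO.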
# [7] = ArunA_Migration_hNC: ArunA Biomedical's Oris Neural Crest (hNC) Cell Migration Assay (AID 2283755)
# In short: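 Calcein-AM fluorescence (ex494 nm/em 517 nm) in the stopper-defined detection zone quantifies migration of hNC cells after 72 h chemical exposure; 60,000 cells/well plated on Matrigel with LIF and bFGF, 16 h pre-incubation. DMSO baseline.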
# [8] = ArunA_NOG_BranchPointsPerNeurite: ArunA Biomedical's Neurite Outgrowth (NOG) Assay for Branch Points Per Neurite (AID 2283759)
# In short: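 Automated image analysis traced neurites (processes >10 um) from valid cell bodies after Hoechst and βIII-tubulin staining. hNN cells from H9 embryonic stem cells, 48 h exposure. Fitted bidirectionally against DMSO.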
# [9] = ArunA_NOG_NeuriteLength: ArunA Biomedical's Neurite Outgrowth (NOG) Assay for Neurite Length (AID 2283757)
# In short: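 Total neurite length per neuron, from traced βIII-tubulin-labelled processes longer than 10 um on viable Hoechst-gated cells, was scored as decrease from DMSO. Cells were hESC (H9)-derived neurons given 48 h chemical exposure immediately after seeding.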
# [10] = ArunA_NOG_NeuritesPerNeuron: ArunA Biomedical's Neurite Outgrowth (NOG) Assay for Neurites Per Neuron (AID 2283758)
# In short: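 Differentiated human H9-derived neurons exposed to chemicals for 48 h from seeding, then stained with Hoechst and βIII-tubulin/DyLight 488. Automated imaging counted neurites (processes >10 um) per valid neuron; loss of signal versus DMSO scored.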
# Chain of Luciferin 4-monooxygenase (Photinus pyralis) (P08659 whole entry, looked up): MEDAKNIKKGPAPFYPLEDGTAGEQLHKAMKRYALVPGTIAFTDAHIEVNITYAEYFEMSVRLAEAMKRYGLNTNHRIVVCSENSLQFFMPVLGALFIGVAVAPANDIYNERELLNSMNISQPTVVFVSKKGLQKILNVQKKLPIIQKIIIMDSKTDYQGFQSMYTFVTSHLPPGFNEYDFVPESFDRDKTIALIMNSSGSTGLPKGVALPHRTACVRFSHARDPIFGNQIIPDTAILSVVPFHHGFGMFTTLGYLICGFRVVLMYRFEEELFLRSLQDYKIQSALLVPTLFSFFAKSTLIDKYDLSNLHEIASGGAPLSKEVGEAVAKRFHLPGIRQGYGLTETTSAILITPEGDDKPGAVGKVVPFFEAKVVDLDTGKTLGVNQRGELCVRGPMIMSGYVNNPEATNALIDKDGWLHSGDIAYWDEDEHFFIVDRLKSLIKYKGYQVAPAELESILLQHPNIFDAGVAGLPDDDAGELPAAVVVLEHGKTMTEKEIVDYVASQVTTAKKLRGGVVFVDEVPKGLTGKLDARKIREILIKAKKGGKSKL
smiles,measurement,setting,value
O=C(Nc1ccccc1)Nc1ccnc(Cl)c1,AC50,[1],38.6 µM (active)
same,outcome,[2],inactive
CCCCNC(=O)n1c(NC(=O)OC)nc2ccccc21,outcome,[1],inactive
same,AC50,[2],21.5 µM (active)
O=C(O)COc1nc(Cl)c(Cl)cc1Cl,outcome,[1],inactive
CCCN(CCC)c1c([N+](=O)[O-])cc(S(N)(=O)=O)cc1[N+](=O)[O-],outcome,[1],inactive
same,outcome,[2],inactive
C=CCC1=C(C)C(OC(=O)C2C(C=C(C)C)C2(C)C)CC1=O (stereo not drawn),outcome,[1],inactive
same,outcome,[2],inactive
Oc1ccccc1-c1ccccc1,AC50,[1],45.8 µM (active)
same,outcome,[2],inactive
COP(N)(=O)SC (stereo not drawn),outcome,[1],inactive
same,outcome,[2],inactive
CCOC(=O)CC(SP(=S)(OC)OC)C(=O)OCC (stereo not drawn),AC50,[1],29.2 µM (active)
same,outcome,[2],inactive
CCOC(=O)C(Cl)Cc1cc(-n2nc(C)n(C(F)F)c2=O)c(F)cc1Cl (stereo not drawn),AC50,[1],2.02 µM (active)
CCNc1nc(Cl)nc(NCC)n1,outcome,[1],inactive
CON(C)C(=O)Nc1ccc(Cl)c(Cl)c1,outcome,[1],inactive
same,outcome,[2],inactive
C=CCC1=C(C)[C@@H](OC(=O)[C@@H]2[C@@H](C=C(C)C)C2(C)C)CC1=O,outcome,[1],inactive
same,AC50,[3],0.992 µM (active)
same,outcome,[4],inactive
same,outcome,[5],inactive
same,outcome,[6],inactive
same,outcome,[2],inactive
CC(C)(C)c1ccc(CSc2cnn(C(C)(C)C)c(=O)c2Cl)cc1,AC50,[1],40.3 µM (active)
same,outcome,[3],inactive
same,outcome,[4],inactive
same,AC50,[5],0.0196 µM (active)
same,AC50,[7],0.0516 µM (active)
same,outcome,[6],inactive
same,outcome,[8],inactive
CNC(=S)S,outcome,[1],inactive
same,outcome,[2],inactive
CC1COC(Cn2cncn2)(c2ccc(Oc3ccc(Cl)cc3)cc2Cl)O1 (stereo not drawn),outcome,[1],inactive
same,outcome,[2],inactive
CCCC1COC(Cn2cncn2)(c2ccc(Cl)cc2Cl)O1 (stereo not drawn),AC50,[1],42.8 µM (active)
same,AC50,[2],14.4 µM (active)
CC1=C(C(=O)Nc2ccccc2)SCCO1,AC50,[1],47.7 µM (active)
same,outcome,[2],inactive
COC(=O)C=C(C)OP(=O)(OC)OC,outcome,[1],inactive
same,outcome,[2],inactive
CCOP(=S)(OCC)SCn1c(=O)oc2cc(Cl)ccc21,outcome,[1],inactive
same,outcome,[2],inactive
COc1ccc(C(c2ccc(OC)cc2)C(Cl)(Cl)Cl)cc1,outcome,[1],inactive
CN(C)C(=S)SSC(=S)N(C)C,AC50,[1],9.8 µM (active)
same,AC50,[2],80.1 µM (active)
Fc1ccc(Oc2ccnc3cc(Cl)cc(Cl)c23)cc1,outcome,[1],inactive
CO/C=C(/C(=O)OC)c1ccccc1Oc1cc(Oc2ccccc2C#N)ncn1,AC50,[1],9.41 µM (active) and 2.03 µM (active)
same,outcome,[1],inactive
N#Cc1nn(-c2c(Cl)cc(C(F)(F)F)cc2Cl)c(N)c1S(=O)C(F)(F)F (stereo not drawn),outcome,[1],inactive
same,AC50,[3],43.8 µM (active)
same,AC50,[4],36.8 µM (active)
same,AC50,[5],50 µM (active)
same,AC50,[7],30.9 µM (active)
same,AC50,[6],23.2 µM (active)
same,AC50,[9],31.8 µM (active)
same,AC50,[10],32 µM (active)
same,outcome,[8],inactive
O=C(O)c1nc(Cl)ccc1Cl,outcome,[1],inactive
same,outcome,[2],inactive
COP(=S)(OC)Oc1nc(Cl)c(Cl)cc1Cl,outcome,[1],inactive
same,outcome,[2],inactive
